Source: PubChem BioAssay (Broad Institute)
T cruzi growth-1 = blocks T. cruzi growth in NIH3T3 culture; T. cruzi beta-gal in NIH3T3, GalScreen luminescence, 90 h; inhibition, % at 8.34 µM; 77,000 tested, 5.9% active; AID 624255;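 active means mean inhibition above about 93%, with at least 55% of replicates each passing it, limit read from the data, passing the limit was not always enough; inconclusive means only one of those two conditions holds; inactive means neither condition holds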
Pf Dd2 inh = inhibitors of Plasmodium falciparum Dd2 growth. activity change, % at 10 µM. 94,000 tested, 2.3% active. AID 1159554. P. falciparum Dd2 growth, SYBR Green, 72 h; stronger effect = lower value; in the data active means activity change below about -80%; inconclusive means no clear call, values can overlap the other calls
C diff HTS = blocks growth of Clostridium difficile | Clostridium difficile clinical isolate growth, OD600, 24 h; stronger effect = lower value | growth activity, negative = inhibition, % at 16 µg/mL (by protocol) | 86,000 tested, 0.25% active;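 active means mean growth activity at or below -80% and every replicate also at or below -80%; inconclusive means mean at or below -80% but some replicate above -80%; inactive means mean growth activity above -80%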;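 further: 0% = DMSO wells and -100% = levofloxacin 16 µg/mL wells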
T cruzi growth-2 = Trypanosoma cruzi proliferation inhibition | shares compounds with T cruzi growth-1 | T. cruzi beta-gal in NIH3T3, GalScreen luminescence, 90 h | inhibition, % at 8.35 µM | 5,600 tested, 72% active | AID 651739;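 active means mean replicate inhibition above about 95% and at least 55% of replicates individually reaching it, limit read from the data; inconclusive means only one of the two criteria is met; inactive means neither criterion is met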
T cruzi growth-3 = Trypanosoma cruzi proliferation inhibition; inhibition, % at 2.09 µM; 5,600 tested, 21% active; shares compounds with T cruzi growth-1; T. cruzi beta-gal in NIH3T3, GalScreen luminescence, 90 h;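 active means mean inhibition above about 95%, with at least 55% of replicates also reaching it, limit read from the data; inconclusive means meets just one of the two conditions; inactive means meets neither condition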;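 further: plate controls were neutral control median for no effect and positive control median for full effect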
3T3 cytotox = cytotoxicity in mouse NIH/3T3 fibroblasts; shares compounds with T cruzi growth-1; NIH/3T3 viability, CellTiter-Glo ATP luminescence, 90 h; cytotoxicity (signal decrease), % at 8.35 µM; 5,600 tested, 14% active;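 active means mean signal decrease across replicates above about 35% based on untreated-well scatter, with enough replicates individually passing, limit read from the data; inconclusive means no rule stated though some were filed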;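 further: 0% = median of neutral control wells and 100% = median of positive control wells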
NIH3T3 tox 2 = cytotoxicity in mouse NIH/3T3 fibroblasts; 5,600 tested, 56% active; shares compounds with T cruzi growth-1; inhibition, % at 24.9 µM; NIH/3T3 viability, CellTiter-Glo ATP luminescence, 90 h;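 active means mean loss of cell viability signal at or above a set limit, and enough replicates individually reaching it; inconclusive means meets only the mean limit or only the replicate share; inactive means meets neither condition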;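 further: 0% = median of neutral control wells and 100% = median of positive control wells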
* marks the source's active call; other numbers are inactive results; ? = inconclusive; · = not tested or not shown. Compounds with a hit are over-represented: about 6.7% of the library has one in this group of screens.

SMILES | T cruzi growth-1 | Pf Dd2 inh | C diff HTS | T cruzi growth-2 | T cruzi growth-3 | 3T3 cytotox | NIH3T3 tox 2
CNC[C@H]1Oc2ncc(C#CCC3CCCC3)cc2C(=O)N([C@H](C)CO)C[C@H]1C | ? | -45 | 6 | 108* | 92 | 11 | 106*
O=C(C[C@@H]1C=C[C@H](NS(=O)(=O)c2ccccc2)[C@H](CO)O1)N1CCc2ccccc2C1 | 15 | -21 | -3 | · | · | · | ·
O=C(Nc1ccc(C(F)(F)F)cc1)Nc1ccc2c(c1)[C@@H]1C[C@H](CC(=O)N3CCc4ccccc4C3)O[C@@H](CO)[C@@H]1O2 | 153* | -32 | -1 | 103* | 114* | 13 | 19
CO[C@@H]1CN(C)C(=O)c2ccc(NS(C)(=O)=O)cc2OC[C@@H](C)N(C(=O)C2CCOCC2)C[C@H]1C | 16 | 11 | · | · | · | · | ·
C[C@@H]1CN([C@@H](C)CO)S(=O)(=O)c2ccc(-c3ccncc3)cc2O[C@@H]1CN(C)Cc1cccnc1 | 68 | 3 | 2 | · | · | · | ·
C[C@@H]1CCCCO[C@H](CN(C)CC2CCCCC2)[C@H](C)CN([C@@H](C)CO)C(=O)c2cc(NC(=O)Cc3ccccc3)ccc2O1 | 26 | -26 | 9 | · | · | · | ·
O=C(C[C@@H]1C[C@@H]2c3cc(NC(=O)Nc4ccccc4)ccc3O[C@@H]2[C@H](CO)O1)NCC1CC1 | 102* | -11 | 0 | -32 | -7 | -31 | -13
COc1ccc(S(=O)(=O)N(C)C[C@@H]2OCCCC[C@H](C)Oc3ccc(NC(=O)Nc4ccc(F)cc4)cc3C(=O)N([C@H](C)CO)C[C@@H]2C)cc1 | 115* | -30 | 5 | 102* | 57 | -5 | -7
COc1ccc(NC(=O)N(C)C[C@H]2Oc3ccc(NS(=O)(=O)c4ccc(OC)cc4)cc3C(=O)N([C@@H](C)CO)C[C@H]2C)cc1 | -20 | -3 | 1 | · | · | · | ·
COCC#Cc1ccc2c(c1)O[C@@H](CN(C)C(=O)Nc1ccccc1F)[C@@H](C)CN([C@@H](C)CO)S2(=O)=O | 51 | -73 | 1 | · | · | · | ·
COc1cccc(-c2ccc3c(c2)[C@H]2[C@H](CCN2C(=O)Cc2ccncc2)[C@H](CO)N3)c1 | 104* | -76 | · | 95 | 62 | 4 | 15
COc1ccccc1-c1ccc([C@@H]2[C@H](C#N)N(C(=O)CN(C)C)[C@H]2CO)cc1 | 53 | -11 | 13 | · | · | · | ·
N#C[C@@H]1[C@H](c2ccccc2)[C@@H](CO)N1C(=O)c1cc(Cl)cc(Cl)c1 | 38 | -19 | -1 | · | · | · | ·
C[C@@H]1CCCCO[C@@H](CN(C)CC2CCCCC2)[C@@H](C)CN([C@@H](C)CO)C(=O)c2cc(NS(=O)(=O)c3ccc(Cl)cc3)ccc2O1 | 64 | -19 | -7 | · | · | · | ·
COc1ccc(NC(=O)Nc2cccc3c2O[C@@H](CN(C)Cc2ccc(Cl)c(Cl)c2)[C@H](C)CN([C@H](C)CO)C3=O)cc1 | 109* | -32 | 6 | 106* | 107* | -1 | 56*
CNC[C@H]1Oc2cc(C#CC(C)(C)O)ccc2S(=O)(=O)N([C@H](C)CO)C[C@@H]1C | 1 | -27 | 2 | · | · | · | ·
CO[C@H]1CN(C)C(=O)c2cc(NC(=O)c3cccc(F)c3)ccc2OC[C@H](C)N(CC2CC2)C[C@H]1C | 89 | 1 | · | · | · | · | ·
C[C@@H]1CCCCO[C@H](CN(C)C(=O)Nc2cccc3ccccc23)[C@@H](C)CN([C@H](C)CO)C(=O)c2cc(NS(C)(=O)=O)ccc2O1 | 29 | -7 | -7 | · | · | · | ·
Cc1ccc(S(=O)(=O)Nc2ccc3c(c2)C(=O)N([C@H](C)CO)C[C@H](C)[C@@H](CN(C)C(=O)Nc2cccc4ccccc24)OCCCC[C@H](C)O3)cc1 | 99* | -72 | -1 | 110* | 105* | -28 | -9
COc1cccc(S(=O)(=O)N[C@@H]2C=C[C@H](CC(=O)NC3Cc4ccccc4C3)O[C@H]2CO)c1 | 67 | -4 | · | · | · | · | ·
CC(C)CC#Cc1ccc2c(c1)O[C@H](CN(C)C(=O)c1cccnc1)[C@@H](C)CN([C@@H](C)CO)S2(=O)=O | 76 | -22 | 7 | · | · | · | ·
CC(C)(O)C#Cc1ccc([C@H]2[C@H](CO)N3CCCCN(C(=O)c4ccc(F)cc4)C[C@@H]23)cc1 | 122* | -94* | 12 | ? | -11 | 13 | 20
C[C@@H]1CCCCO[C@H](CN(C)CC2CCCCC2)[C@H](C)CN([C@@H](C)CO)C(=O)c2cc(NC(=O)c3ccccc3)ccc2O1 | 115 | -64 | 1 | · | · | · | ·
C[C@@H]1CN([C@@H](C)CO)C(=O)c2cccc(NC(=O)c3ccncc3)c2O[C@H]1CN(C)Cc1ccccc1 | 64 | -15 | -2 | · | · | · | ·
CO[C@H]1CN(C)C(=O)c2ccc(NC(C)=O)cc2OC[C@@H](C)N(C(=O)Cc2ccccn2)C[C@@H]1C | -16 | -14 | · | · | · | · | ·
SMILES | T cruzi growth-1 | Pf Dd2 inh | C diff HTS | T cruzi growth-2 | T cruzi growth-3 | 3T3 cytotox | NIH3T3 tox 2
O=C(Nc1cc(F)ccc1F)N1CCCCN2[C@H](CO)[C@H](c3ccc(-c4cncnc4)cc3)[C@@H]2C1 | 115* | 21 | -4 | 54 | 31 | 23 | 19
C[C@@H]1CN([C@@H](C)CO)S(=O)(=O)c2ccc(C#CC3CC3)cc2O[C@@H]1CN(C)C(=O)c1cccc(F)c1 | · | -50 | 8 | · | · | · | ·
OC[C@H]1[C@@H](c2ccc(C#Cc3ccccc3F)cc2)[C@@H]2CN(Cc3cncnc3)CCCCN12 | 96* | -56 | -1 | 104* | 52 | 47* | 104*
C[C@H](CO)N1C[C@H](C)[C@@H](CN(C)Cc2ccc(Oc3ccccc3)cc2)Oc2c(NC(=O)NC3CCCCC3)cccc2C1=O | ? | -19 | 4 | 108* | 89 | -14 | 106*
COc1ccc(S(=O)(=O)N[C@@H]2CC[C@@H](CC(=O)N3CCC(Cc4ccccc4)CC3)O[C@H]2CO)cc1 | 22 | 0 | -12 | · | · | · | ·
C[C@H](CO)N1C[C@H](C)[C@H](CN(C)Cc2ccc3c(c2)OCO3)Oc2ccc(NC(=O)Cc3ccccc3)cc2CC1=O | 106* | -28 | -2 | 39 | -4 | -9 | 17
O=C(C[C@@H]1CC[C@@H]2[C@H](COC[C@H](O)CN2C(=O)Nc2ccc(C(F)(F)F)cc2)O1)NC1Cc2ccccc2C1 | 78 | 2 | 22 | · | · | · | ·
C[C@@H]1CN([C@H](C)CO)C(=O)c2cc(NC(=O)c3ccncc3)ccc2O[C@@H](C)CCCCO[C@H]1CN(C)C | 25 | -18 | -1 | · | · | · | ·
CCC(=O)N1CCCCN2[C@@H](CO)[C@@H](c3ccc(C#Cc4ccccc4F)cc3)[C@@H]2C1 | 113* | -17 | 3 | 102* | 65 | 10 | 103*
C[C@H]1CN([C@@H](C)CO)C(=O)Cc2cc(NS(=O)(=O)c3ccc(Cl)cc3)ccc2O[C@@H]1CN(C)Cc1ccc(-c2ccccc2)cc1 | 99* | -27 | · | 105* | 53 | 6 | 107*
C[C@@H]1CN([C@H](C)CO)S(=O)(=O)c2ccc(-c3cncnc3)cc2O[C@@H]1CN(C)C(=O)c1ccc2c(c1)OCO2 | 25 | -15 | 0 | · | · | · | ·
C[C@@H]1CN([C@H](C)CO)C(=O)c2cc(NC(=O)C3CC3)ccc2O[C@H]1CN(C)S(=O)(=O)c1cn(C)cn1 | -20 | 52 | · | · | · | · | ·
